HSP90 inh = blocks HSP90-mediated luciferase refolding in reticulocyte lysate. Rabbit reticulocyte lysate, luciferase refolding luminescence, 3 h. actives 0.91% (n = 290,000). inhibition, % at 5.6 µM. AID 1789;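 active = inhibition above the screen-wide mean plus 3 SD, computed separately per campaign, cut at about 16% in these data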;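 also: 0% = DMSO wells and 100% = 60 µM geldanamycin wells; inhibitors lower the luminescence because luciferase stays unfolded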
TWEAK Fn14 block = TWEAK-Fn14 signaling inhibition | TWEAK-stimulated Fn14 reporter cells, luciferase luminescence, 8 h | inhibition, % at 10 µM | actives 2% (n = 360,000) | AID 1159606; in the data active = inhibition above about 50%
TROY NFkB inh = TROY signaling inhibition. Q293 LMP1-TROYcd NF-kB luciferase reporter, 4 h. inhibition, % at 10 µM. actives 0.98% (n = 360,000);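 active = compounds whose plate-normalised and pattern-corrected inhibition of the luciferase reporter signal at the single screening dose is 50% or more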
LGR2 antag = Drosophila LGR2 receptor signaling inhibition | HEK293 LGR2, CRE-luciferase, bursicon-stimulated, 4 h | inhibition, % at 9.99 µM | actives 0.35% (n = 380,000);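 active = drop in luminescence signal, shown as inhibition above about 50% in the replicate tests, limit read from the data, passing the limit was not always enough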;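 also: agonist challenge used bursicon conditioned medium at about half maximal strength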
Starred values were filed as active, the others as inactive; · = not tested or not shown; ! = not confirmed by another sample. Hits are enriched below; roughly 2.2% of the tested compounds scored in any of these assays.

SMILES | HSP90 inh | TWEAK Fn14 block | TROY NFkB inh | LGR2 antag
COC(=O)c1ccccc1NC(=S)NC(=O)c1ccccc1 | -5 | 84* | · | ·
CC(C)C#Cc1cnc2c(c1)C(=O)N([C@@H](C)CO)C[C@H](C)[C@H](CN(C)C(=O)CCN1CCCCC1)O2 | · | · | · | 13
COc1ccc(NS(=O)(=O)c2ccc3nc(COc4ccc5ccccc5c4)[nH]c3c2)cc1 | -1 | 48 | 40 | 26
COc1ccc(NC(=O)N2CCCC2C(=O)NCc2ccc(F)cc2)cc1 (stereo not drawn) | 2 | 1 | -13 | ·
C[C@@H]1CN([C@@H](C)CO)C(=O)Cc2cc(NS(=O)(=O)c3ccc(Cl)cc3)ccc2O[C@H]1CN(C)S(C)(=O)=O | · | · | · | -5
CCCNC(=O)Nc1ccc2c(c1)OC[C@@H](C)N(C(=O)C1CCCCC1)C[C@@H](C)[C@H](OC)CN(C)C2=O | · | · | · | -11
CCCCn1cnc2c(sc3nc4c(cc32)CSC(C)(C)C4)c1=O | 5 | 31 | 38 | -54
Cc1ccc(S(=O)(=O)Nc2ccc3c(c2)C(=O)N([C@H](C)CO)C[C@@H](C)[C@@H](CN(C)C(=O)Nc2c(C)noc2C)O3)cc1 | · | · | · | 3
CCNC(=O)[C@@H]1[C@@H](CO)[C@@H]2Cn3c(ccc(-c4cccc(OC)c4)c3=O)[C@@H]2N1C(=O)NC(C)C | · | · | · | 0
CCOc1cc(/C=C/C(=O)Nc2ccc(C(=O)NCCN(CC)CC)cc2)ccc1OCC(C)C | 8 | -28 | -8 | 103*
C/C=C/c1ccc2c(c1)O[C@H](CN(C)C(=O)c1ccccc1F)[C@@H](C)CN([C@@H](C)CO)S2(=O)=O | · | · | · | -25
CCCCn1c(NS(=O)(=O)c2ccccc2)c(S(=O)(=O)c2ccc(C)cc2)c2nc3ccccc3nc21 | 16* | 32 | 70* | ·
C/C=C(\C)C(=O)OC1[C@H](OC(C)=O)C2(CO)C(CC1(C)C)C1=CCC3C4(C)CCC(O[C@@H]5O[C@H](C(=O)O)[C@@H](O[C@@H]6O[C@H](CO)[C@@H](O)[C@H](O)[C@H]6O)[C@H](O)[C@H]5O[C@H]5O[C@H](CO)[C@@H](O)[C@H](O)[C@H]5O)[C@](C)(CO)C4CCC3(C)[C@]1(C)C[C@H]2O (stereo partly drawn) | · | 15 | 87* | ·
COc1cccc(-c2ccc3c(c2)[C@@H]2[C@@H](CCN2Cc2ccccc2OC)[C@@H](CO)N3)c1 | · | · | · | -11
COc1ccccc1N(C)S(=O)(=O)c1ccc(C(=O)Nc2ccc3nc(C)sc3c2)cc1 | -5 | 50 | 50* | 26
COc1ccc2c(c1OC)CN1CCc3cc4c(cc3[C@@H]1[C@@H]2O)OCO4 | -2 | -5 | 0 | ·
CNC[C@@H]1Oc2c(NC(=O)c3cc(C)nn3C)cccc2C(=O)N([C@H](C)CO)C[C@@H]1C | · | · | · | -4
COc1ccc(/C=N/Nc2ncc(-c3ccccc3)cn2)c(OC)c1 | -2 | -8 | -16 | ·
COC(=O)N1C(=O)[C@](c2ccc(Cl)cc2)(C(C)C)N1C(=O)OC | 0 | 38 | 6 | 17
COCCN(C(=O)CNC(=O)c1ccco1)C(C(=O)NC1CCCC1)c1cccc(OC)c1 (stereo not drawn) | -1 | -2 | -7 | -13
CCOC(=O)c1c(C)[nH]c(C(=O)OCC(=O)Nc2cc(Cl)ccc2OC)c1C | 6 | -15 | 18 | ·
C[C@H](CO)N1C[C@H](C)[C@H](CN(C)C(=O)C2CCC2)Oc2ncc(C#Cc3cccc(F)c3)cc2C1=O | · | · | · | 11
O=C(CN1C(=O)c2ccccc2S1(=O)=O)N1CCN(c2ccccc2F)CC1 | 1 | 9 | -28 | ·
CCOC(=O)C1=C(CC)Nc2ccccc2N=C1NC(=O)Nc1ccc(Cl)c(Cl)c1 | 0 | 73* | 53* | 32
Cc1ccc(-c2nc3ccccc3s2)cc1S(=O)(=O)N1CCCC1 | 2 | 3 | -2 | -40
SMILES | HSP90 inh | TWEAK Fn14 block | TROY NFkB inh | LGR2 antag
COc1ccc(NC(=O)CN2C(=O)NC3(CCCC3)C2=O)c(OC)c1 | -2 | 81* | 7 | -18
Cc1ccc(C)c(NC(=S)NC(NC(=O)/C=C/c2ccccc2)C(Cl)(Cl)Cl)c1 (stereo not drawn) | -2 | 55* | 30 | ·
Cc1cccc(NC(=O)c2sc3nc(-c4ccc(F)cc4)cn3c2C)n1 | 5 | 39 | 13 | ·
C[C@H](CO)N1C[C@H](C)[C@H](CN(C)C(=O)c2ccncc2)OCCCC[C@H](C)Oc2ccc(NS(=O)(=O)c3cn(C)cn3)cc2C1=O | · | · | · | -9
CCOc1ccc(/C=C/C(=O)Nc2ccc(C(N)=O)cc2)cc1OC | 2 | -9 | 6 | -2
OC[C@H]1N[C@@H](CNCC2CCC2)[C@@H]1c1ccc(C2=CCCCC2)cc1 | · | · | · | 3
Cn1c(-c2ccccc2F)cc2onc(-c3ccccc3)c2c1=O | · | 73* | 66* | 39
FC(F)(F)c1cccc(CC2CN(Cc3ccccc3)Cc3ccccc3N2c2cc(Cl)cc(Cl)c2)c1 (stereo not drawn) | · | 91* | 35 | 102*
c1ccc(CNc2ncnc3ccccc23)cc1 | 2 | 52*! | 28 | 29
Cc1ccc(C(=O)C2C(=O)C3CCC2C3)cc1 (stereo not drawn) | · | 63* | -19 | 63*
COc1ccccc1-n1cccc1C=O | 1 | 3 | 90* | 8
CC1=NN(c2ccccc2)C(=O)/C1=C/C=C/c1ccccc1 | -3 | 95* | 27 | 2
Cc1cc(C)nc(CCNC(=O)c2cc(COc3ccc(F)cc3Cl)on2)n1 | -6 | -21 | 76* | -1
O=C(CSc1ccccn1)Nc1nc2ccccc2s1 | -5 | -9 | -35 | -53
Cn1c(=O)c(C(=O)Nc2ccccn2)c(O)c2ccccc21 | -1 | 56* | 30 | ·
CCCC(=O)Nc1ccc2c(c1)OC[C@H](C)N(Cc1cncnc1)C[C@H](C)[C@@H](OC)CN(C)C2=O | · | · | · | 15
C[C@H](CO)N1C[C@H](C)[C@H](CN(C)CC2CCCCC2)OCCCC[C@H](C)Oc2ccc(NS(=O)(=O)c3cn(C)cn3)cc2C1=O | · | · | · | -2
COc1ccc(N=Cc2c(O)c3ccccc3oc2=O)cc1 | -2 | 5 | 27 | -21
COc1ccc(/C=C/c2nc(N)nc(-c3ccccc3O)n2)cc1OC | -4 | 55* | 13 | 28
Cc1[nH]c2ccccc2c1C(=O)CCl | -1 | 58* | -1 | 10
COC(=O)c1ccc2nc(C(C)(C)C)c(Cc3ccc(OC)cc3C)n2c1 | · | -14 | 2 | 14
O=C(C1CCC1)N1CC[C@@H]2[C@H](CO)Nc3ccc(Br)cc3[C@@H]21 | · | · | · | 1
CCN(CC)CCNC(=O)c1ccc2c(c1NCCO)C(=O)c1ccccc1C2=O | 9 | 87* | 43 | ·
CCOc1ccc(-c2csc(/C(C#N)=C\c3ccc(O)c([N+](=O)[O-])c3)n2)cc1 | -2 | 104* | 71* | 10
COc1ccccc1Cn1c(=O)c2ccccc2n2c(Sc3ncnc4sccc34)nnc12 | 0 | 89* | 47 | ·
SMILES | HSP90 inh | TWEAK Fn14 block | TROY NFkB inh | LGR2 antag
Cc1cc(C)c(NC(=O)CN(C)CC(=O)Nc2cccc(S(=O)(=O)N(C)c3ccccc3)c2)c(C)c1 | · | 53* | 37 | 15
O=C1/C(=C/c2ccncc2)CCC/C1=C\c1ccncc1 | 0 | 103* | 82* | 95*
Cn1c(N2CCN(c3ccccn3)CC2)nc2c1c(=O)n(Cc1ccc(Cl)cc1)c(=O)n2C | 7 | 52* | 54* | ·
CCOC(=O)C(=Cc1ccc(-n2ccnc2)cc1)C(=O)OCC | 1 | 96* | 64* | 50
CSC1SCC2C(=O)N(C)C(C(C)C)C(=O)OCC(NC(=O)c3cnc4ccccc4n3)C(=O)NC(C)C(=O)N(C)C1C(=O)N(C)C(C(C)C)C(=O)OCC(NC(=O)c1cnc3ccccc3n1)C(=O)NC(C)C(=O)N2C (stereo not drawn) | · | 92* | 65* | 99*
COc1cc(/C=C/C(=O)c2ccc([N+](=O)[O-])o2)ccc1O | · | 97* | 52* | 24
CN(C)CCCNC(=O)C[C@@H]1CC[C@H](NS(=O)(=O)c2ccccc2)[C@H](CO)O1 | · | · | · | -2

Compound activity (PubChem)
